Data: PubChem BioAssay
The source made the active and inactive calls.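 How the source made its calls, unless noted: active means NADPH fluorescence slope more negative than the mean of all samples by about 3 SD, 99.7% confidence; inactive means the rest.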

Key:
[1] = inhibitors of TNFa-induced NFkB p65 translocation, primary screen, imaging, HUVEC, MLSMR starter and 10KST1 sets (AID 438;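 active means inhibition above 20% together with a positive visual image hit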;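 further: compound added about 3h40 before a 20 min TNFalpha stimulation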;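 on inhibition: signal is the nuclear over cytoplasmic p65 intensity ratio per well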); details: HUVEC TNFa-induced p65 nuclear translocation; cell count: measured here: nuclei count (cytotoxicity indicator), at 2.08 µM; inhibition: at 2 µM, stronger effect = higher value, 0% TNFa-plus-vehicle, 100% no-TNFa wells
[2] = reduction of polyQ htt aggregates in cells – imaging, exon1htt(103Q)mCFP cells, high-content imaging, primary screen (AID 483;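 active means visual image review flags a hit and inhibition of aggregation exceeds 20%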;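 further: compound exposure lasted 3 days before fixation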;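 on nuclei count: percent of the per-plate median nuclei count of sample wells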); details: exon1htt(103Q)mCFP cell line, aggregate imaging, at 2 µM; inhibition of aggregation: stronger effect = higher value; nuclei count: measured here: cell count, toxicity
[3] = endothelial E-selectin expression blockers – imaging, HUVEC, immunofluorescence, MLSMR starter and 10KST1 sets, primary screen (AID 487;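 active means visually confirmed hit in the image check and inhibition above 20%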;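 on inhibition: signal is fraction of cell area covered by stained E-selectin grains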;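 on nuclei count: 100% = median nuclei count of all wells on the same plate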); details: HUVEC TNFalpha-induced E-selectin immunofluorescence imaging, at 2 µM; inhibition: stronger effect = higher value; nuclei count: measured here: cell number, toxicity
[4] = molecular target: Voltage-gated potassium channel subunit beta-2 (Rattus norvegicus) (UniProt P62483); assay: inhibitors of rat Kvbeta2 reductase activity – biochemical, NADPH fluorescence, primary screen (AID 622;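 active means fluorescence slope higher than the sample average by over 3 SD, cut at about -0.22 in these data, passing the limit was not always enough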;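 further: slope of raw intensity against log time taken from 70 to 1610 s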); details: recombinant KvBeta, 4-cyanobenzaldehyde reduction, at 10 µM, stronger effect = higher value
Sequence of Voltage-gated potassium channel subunit beta-2 (Rattus norvegicus) (P62483 whole entry, looked up): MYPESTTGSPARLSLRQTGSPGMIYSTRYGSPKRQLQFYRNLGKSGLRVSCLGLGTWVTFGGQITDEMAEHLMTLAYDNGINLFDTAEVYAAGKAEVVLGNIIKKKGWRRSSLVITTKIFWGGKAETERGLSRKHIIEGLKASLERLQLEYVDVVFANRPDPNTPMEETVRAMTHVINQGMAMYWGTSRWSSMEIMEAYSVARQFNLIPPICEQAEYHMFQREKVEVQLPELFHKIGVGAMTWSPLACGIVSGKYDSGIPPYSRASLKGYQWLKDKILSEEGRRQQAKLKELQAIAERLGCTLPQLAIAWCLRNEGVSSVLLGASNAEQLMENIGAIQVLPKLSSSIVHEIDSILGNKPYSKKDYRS

[5] = molecular target: Voltage-gated potassium channel subunit beta-2 (Rattus norvegicus) (UniProt P62483); assay: enhancers of rat Kvbeta2 NADPH turnover – biochemical, NADPH fluorescence, primary screen (AID 623); details: Recombinant KvBeta, NADPH fluorescence decrease slope, 10 min; at 10 µM; stronger effect = lower value;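 further: fluorescence intensity change per second fitted from 20 to 320 s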
[6] = molecular target: Alpha-2C adrenergic receptor (Homo sapiens) (UniProt P18825); assay: compounds altering alpha2C-coupled GIRK flux – cell-based, HEK293 alpha2C/GIRK1/2, thallium flux, primary screen (AID 624;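 active means fluorescence slope after compound addition differing from the mean of all screened samples at 99.7% confidence, in either direction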;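 further: slope of fluorescence ratio to pre-addition baseline per second over 15 to 24 s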); details: thallium flux BTC fluorescence, at 10 µM, actives lie on both sides
Sequence of Alpha-2C adrenergic receptor (Homo sapiens) (P18825 whole entry, looked up): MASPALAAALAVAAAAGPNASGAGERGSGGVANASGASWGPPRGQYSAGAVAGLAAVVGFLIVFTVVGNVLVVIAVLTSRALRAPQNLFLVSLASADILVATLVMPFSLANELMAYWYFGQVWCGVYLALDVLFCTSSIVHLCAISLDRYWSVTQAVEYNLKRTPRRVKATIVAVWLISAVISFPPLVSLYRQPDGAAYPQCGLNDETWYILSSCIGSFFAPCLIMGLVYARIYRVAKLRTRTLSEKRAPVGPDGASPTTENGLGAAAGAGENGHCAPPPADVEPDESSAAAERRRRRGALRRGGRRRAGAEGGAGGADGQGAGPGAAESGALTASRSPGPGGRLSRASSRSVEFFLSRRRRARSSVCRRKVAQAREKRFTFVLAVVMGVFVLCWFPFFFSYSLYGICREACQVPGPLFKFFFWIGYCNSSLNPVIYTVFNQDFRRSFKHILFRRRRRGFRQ

[7] = blockers of RIG-like receptor reporter activation – cell-based, Sendai virus stimulus, luciferase, 10K MLSCN set, TLR/RLR signaling modifier project, primary screen (AID 602276;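 active means inhibition at or above 50% at 10 µM; inactive means inhibition below 50%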;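 further: firefly luciferase from ISG56 promoter only with Renilla not read in this screen; 0% = Sendai virus plus DMSO and 100% = medium plus DMSO without virus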); details: HEK293 RL24 IRF3 luciferase reporter, at 10 µM, stronger effect = higher value
[8] = TLR3 IRF3 reporter activation blockers – cell-based, poly I:C stimulus, luciferase, 10K MLSCN set, primary screen (AID 602277;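 active means inhibition of the reporter signal at or above 50%; inactive means inhibition below 50%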); details: HEK293-TLR3 RL24 IRF3 luciferase reporter, at 10 µM, stronger effect = higher value

| Structure (SMILES) | cell count [1] | inhibition [1] | inhibition of aggregation [2] | nuclei count [2] [%] | inhibition [3] | nuclei count [3] [%] | fluorescence slope [4] | NADPH fluorescence slope [5] | slope [6] | inhibition [7] | inhibition [8] |
| --- | --- | --- | --- | --- | --- | --- | --- | --- | --- | --- | --- |
| O=C(CN(Cc1cccs1)C(=O)CNS(=O)(=O)c1ccccc1)NCc1ccco1 | 473 | -4.2% (inactive) | -5% (inactive) | 104 | -65.9% (inactive) | 98.5 | -0.594 (inactive) | 3.8e-05 (inactive) | 0.00631 (inactive) | -8.34% (inactive) | -2.97% (inactive) |
| CCn1c(-c2cc(Br)ccc2O)n[nH]c1=S | 623 | -3.8% (inactive) | -0.9% (inactive) | 112 | -27.4% (inactive) | 83.3 | -0.59 (inactive) | -3.5e-05 (inactive) | 0.00762 (inactive) | 8.59% (inactive) | 9.74% (inactive) |
| Cc1ccc(OC(=O)CCC(=O)OCCCC(F)(F)C(F)(F)F)cc1 | 403 | -3% (inactive) | 4.9% (inactive) | 103 | 4.5% (inactive) | 92.5 | -0.382 (inactive) | -5.9e-05 (inactive) | 0.00733 (inactive) | 3.53% (inactive) | 21.1% (inactive) |
| Cc1nn(-c2ccccc2)c2c1C(O)n1c(nc3ccccc31)S2 (stereo not drawn) | 453 | 2.5% (inactive) | 8.2% (inactive) | 83 | -10.2% (inactive) | 100 | -0.466 (inactive) | -0.000266 (inactive) | 0.00554 (inactive) | 14% (inactive) | 28.4% (inactive) |
| Cc1ccnc(N2CCN(C(=O)CSc3nc4ccccc4nc3N3CCCCC3)CC2)c1 | 451 | -9.8% (inactive) | -14.3% (inactive) | 113 | -13.7% (inactive) | 100 | -0.333 (inactive) | 9.1e-07 (inactive) | 0.00385 (inactive) | 9.18% (inactive) | 4.58% (inactive) |
| O=S(=O)(Cc1ccccc1)N1CCN(Cc2ccccc2)CC1 | 386 | 4.8% (inactive) | 12.7% (inactive) | 103 | -74.1% (inactive) | 117 | -0.46 (inactive) | 4.9e-05 (inactive) | 0.00741 (inactive) | -12% (inactive) | -7.67% (inactive) |
| COc1ccc(C)cc1NC(=O)c1nnn(Cc2cccc(F)c2)c1N | 610 | -0.2% (inactive) | 6.4% (inactive) | 100 | -31.3% (inactive) | 127 | -0.513 (inactive) | -2.7e-05 (inactive) | 0.00668 (inactive) | 40.9% (inactive) | 1.2% (inactive) |
| O=C(COC(=O)c1cnccn1)Nc1ccc2c(c1)OCO2 | 589 | 7.8% (inactive) | -8% (inactive) | 103 | -56.6% (inactive) | 105 | -0.484 (inactive) | -2.2e-05 (inactive) | 0.00566 (inactive) | 5.28% (inactive) | 21.1% (inactive) |
| COc1ccc(S(=O)(=O)Nc2cccc(C)n2)c2ccccc12 | 713 | 6.1% (inactive) | -1.6% (inactive) | 76.3 | 41.3% (inactive) | 92.3 | -0.528 (inactive) | 2.4e-05 (inactive) | 0.00605 (inactive) | -6.27% (inactive) | 0.733% (inactive) |
| COc1ccc(NC(C)=O)cc1NC(=O)CN1CCN(c2ccccn2)CC1 | 573 | -7% (inactive) | -1.2% (inactive) | 104 | -35.2% (inactive) | 74.8 | -0.526 (inactive) | -1.4e-05 (inactive) | 0.00596 (inactive) | -3.99% (inactive) | 0.164% (inactive) |
| Cc1ccc(S(=O)(=O)CC(=O)N2CCCCCC2)cc1 | 615 | 9.2% (inactive) | 17% (inactive) | 103 | -33% (inactive) | 112 | -0.504 (inactive) | -5.2e-05 (inactive) | 0.0061 (inactive) | -16.3% (inactive) | -15.4% (inactive) |
| CCCOc1cccc(NC(=O)c2c(-c3ccccc3)noc2C)c1 | 515 | 2% (inactive) | 7.5% (inactive) | 92.7 | -32% (inactive) | 116 | -0.534 (inactive) | 5.8e-06 (inactive) | 0.00598 (inactive) | 12.6% (inactive) | 18% (inactive) |
| Cc1cccc(N(CC(=O)Nc2ccc(CC#N)cc2)S(C)(=O)=O)c1 | 487 | -15.7% (inactive) | -17.9% (inactive) | 106 | -87.9% (inactive) | 109 | -0.483 (inactive) | -2.6e-05 (inactive) | 0.00518 (inactive) | 16.7% (inactive) | 28.7% (inactive) |
| NC(=O)C1(N2CCCCC2)CCN(C(=O)Nc2ccccc2C(F)(F)F)CC1 | 312 | -3.2% (inactive) | 14.4% (inactive) | 91.9 | -133% (inactive) | 142 | -0.445 (inactive) | 6.2e-06 (inactive) | 0.00567 (inactive) | 11.1% (inactive) | 31.2% (inactive) |
| NC(=O)C1CCN(C(=O)c2cc3n(n2)C(C(F)(F)F)CC(c2ccco2)N3)CC1 (stereo not drawn) | 537 | -5.4% (inactive) | 2.5% (inactive) | 93.4 | -83.5% (inactive) | 100 | -0.543 (inactive) | 1.2e-05 (inactive) | 0.00594 (inactive) | 18.6% (inactive) | 24.2% (inactive) |
| COc1ccc(-c2nnc3sc(C(C)N4C(=O)c5ccccc5C4=O)nn23)cc1 (stereo not drawn) | 528 | -3.3% (inactive) | 2.3% (inactive) | 91.9 | -8.9% (inactive) | 105 | -0.45 (inactive) | 4.5e-05 (inactive) | 0.00329 (inactive) | -9.81% (inactive) | -4.7% (inactive) |
| CC(=O)c1ccc(NC(=O)c2cc(CC(C)C)on2)cc1 | 572 | -2.3% (inactive) | 23.3% (inactive) | 97.8 | -3% (inactive) | 104 | -0.606 (inactive) | -2.3e-06 (inactive) | 0.00654 (inactive) | -32.2% (inactive) | -78% (inactive) |
| COc1ccccc1NC(=O)C1(C)Cc2ccccc2C(=O)O1 (stereo not drawn) | 640 | 12.4% (inactive) | -26.4% (inactive) | 119 | 46.9% (inactive) | 106 | -0.584 (inactive) | -3.4e-05 (inactive) | 0.00673 (inactive) | -6.71% (inactive) | -2.97% (inactive) |
| CCOc1ccc(S(=O)(=O)Nc2cccc(Cl)c2)cc1 | 376 | -2.9% (inactive) | -0.3% (inactive) | 78.4 | -10.2% (inactive) | 81.5 | -0.627 (inactive) | -2.5e-05 (inactive) | 0.00349 (inactive) | 38.8% (inactive) | 34.1% (inactive) |
| COc1cccc(NC(=O)C2CCN(c3ncccn3)CC2)c1 | 746 | -18.4% (inactive) | -8.1% (inactive) | 94.4 | -62.3% (inactive) | 129 | -0.437 (inactive) | -1.9e-05 (inactive) | 0.00449 (inactive) | 0.711% (inactive) | -6.34% (inactive) |
| CCc1ccc(NC(=O)CS(=O)CC(=O)NC(C)CCc2ccco2)cc1 (stereo not drawn) | 388 | 0.6% (inactive) | 18.9% (inactive) | 94.8 | -203% (inactive) | 116 | -0.484 (inactive) | -1.8e-05 (inactive) | 0.00694 (inactive) | 5.19% (inactive) | 13.9% (inactive) |
| O=S(=O)(c1ccc2c(c1)OCCO2)N1CCC(n2nnc3cc(F)ccc32)CC1 | 577 | -9.9% (inactive) | 1.5% (inactive) | 78 | -24.6% (inactive) | 103 | -0.5 (inactive) | -3e-05 (inactive) | 0.00521 (inactive) | 17.3% (inactive) | 17.7% (inactive) |
| O=C(Oc1ccc2c(c1)CCC2)N1CCOCC1 | 360 | 5.5% (inactive) | 6.4% (inactive) | 88.2 | 21.8% (inactive) | 81.4 | -0.393 (inactive) | 8.5e-06 (inactive) | 0.00612 (inactive) | -63.8% (inactive) | -185% (inactive) |
| O=C1OCCC1Sc1ncnc2sc3c(c12)CCC3 (stereo not drawn) | 755 | -6.2% (inactive) | 4.8% (inactive) | 84.1 | -9.4% (inactive) | 111 | -0.412 (inactive) | 4.3e-06 (inactive) | 0.00667 (inactive) | 9.45% (inactive) | 17% (inactive) |
| CCc1nnc(NC(=O)CCC(=O)Nc2ccccc2)s1 | 554 | 7.2% (inactive) | -10.2% (inactive) | 97.2 | 33.2% (inactive) | 93.4 | -0.384 (inactive) | -6.1e-05 (inactive) | 0.00537 (inactive) | 9.85% (inactive) | 2.44% (inactive) |
| Cc1cccc(C(=O)N(C)c2nnc(-c3ccncc3)s2)c1 | 346 | -10.7% (inactive) | 6.1% (inactive) | 74.3 | 34.2% (inactive) | 102 | -0.546 (inactive) | 9.6e-06 (inactive) | 0.0064 (inactive) | -6.14% (inactive) | -18% (inactive) |
| CCOC(=O)CSc1nc2cc(C(=O)N3CCC(C(N)=O)CC3)ccc2c(=O)n1-c1ccccc1 | 391 | 4.8% (inactive) | -5.8% (inactive) | 93.5 | -26.1% (inactive) | 95.3 | -0.37 (inactive) | -5.8e-05 (inactive) | 0.00452 (inactive) | 10.8% (inactive) | 9.87% (inactive) |
| CN1C(=O)C(O)(CC(=O)c2ccc(F)cc2)c2cc(Br)ccc21 (stereo not drawn) | 580 | 6% (inactive) | 22.6% (inactive) | 69.5 | 16.6% (inactive) | 97.6 | -0.436 (inactive) | -7.2e-05 (inactive) | 0.0055 (inactive) | 22.4% (inactive) | 41.2% (inactive) |
